{
  "source": "PubChem BioAssay AID1835",
  "about": "(Johns Hopkins Ion Channel Center, 2009)",
  "note": "Among all 2,400 compounds or so, about 750 (31%) were called active. The list shows a part of the results. A number with no mark means an inactive call.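 Rule for the calls: active = median signal gain over dofetilide-blocked control wells reaching their mean plus 3 SD, so readout 1 at least 0; inactive = the rest.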",
  "data": [
    {"biological_target": "Voltage-gated inwardly rectifying potassium channel KCNH2 (Homo sapiens) (UniProt Q12809)", "sequence (Q12809 whole entry, looked up)": "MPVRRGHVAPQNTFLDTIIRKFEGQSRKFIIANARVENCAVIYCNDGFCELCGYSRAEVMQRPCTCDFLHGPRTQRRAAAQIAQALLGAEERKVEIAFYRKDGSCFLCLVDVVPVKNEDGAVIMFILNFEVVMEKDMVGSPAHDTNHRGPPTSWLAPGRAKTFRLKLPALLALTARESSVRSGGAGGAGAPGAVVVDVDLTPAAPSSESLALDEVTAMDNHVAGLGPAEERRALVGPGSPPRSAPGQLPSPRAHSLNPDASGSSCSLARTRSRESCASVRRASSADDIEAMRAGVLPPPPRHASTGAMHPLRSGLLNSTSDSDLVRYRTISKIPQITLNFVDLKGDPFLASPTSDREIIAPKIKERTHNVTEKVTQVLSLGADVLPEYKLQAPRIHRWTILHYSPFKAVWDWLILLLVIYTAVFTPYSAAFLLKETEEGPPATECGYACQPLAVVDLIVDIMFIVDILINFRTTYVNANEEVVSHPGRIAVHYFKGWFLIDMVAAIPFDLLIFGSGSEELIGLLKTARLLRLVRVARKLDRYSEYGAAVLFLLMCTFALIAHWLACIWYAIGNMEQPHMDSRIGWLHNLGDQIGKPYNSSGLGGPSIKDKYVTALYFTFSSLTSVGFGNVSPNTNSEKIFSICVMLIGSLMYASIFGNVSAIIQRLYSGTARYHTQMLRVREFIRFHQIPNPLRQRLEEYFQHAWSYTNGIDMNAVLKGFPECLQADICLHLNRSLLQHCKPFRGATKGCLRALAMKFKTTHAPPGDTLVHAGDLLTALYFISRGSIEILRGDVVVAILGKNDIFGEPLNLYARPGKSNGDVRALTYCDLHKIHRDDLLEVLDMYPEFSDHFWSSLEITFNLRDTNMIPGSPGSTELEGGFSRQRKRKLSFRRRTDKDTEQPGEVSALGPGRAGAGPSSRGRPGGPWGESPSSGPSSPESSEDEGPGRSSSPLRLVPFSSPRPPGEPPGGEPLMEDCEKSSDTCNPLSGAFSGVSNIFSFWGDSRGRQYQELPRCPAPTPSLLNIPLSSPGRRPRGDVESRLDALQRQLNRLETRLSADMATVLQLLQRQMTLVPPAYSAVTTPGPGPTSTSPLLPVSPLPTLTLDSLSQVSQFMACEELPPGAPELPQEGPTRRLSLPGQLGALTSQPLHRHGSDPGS", "test": "modulators restoring hERG flux under dofetilide – cell-based, thallium flux, duplicate retest, dofetilide IC70, confirmation (AID 1835)", "conditions": "hERG cell line, FluxOR thallium flux, dofetilide-blocked; at 10 µM; stronger effect = higher value", "values": [
      {"smiles": "CCOC(=O)/C=C/c1ccc2c(c1)S(=O)(=O)N(c1cccc(OC)c1)[C@H]2CC(=O)OCC", "activity increase over dofetilide control, less the hit threshold": "-20%"},
      {"smiles": "CC1CCCCC1n1c(=S)[nH]c2ccccc2c1=O", "note": "(stereo unspecified)", "activity increase over dofetilide control, less the hit threshold": "1% (active)"},
      {"smiles": "CC(NC(=O)NC1CCCCC1)c1ccc2c(c1)OCO2", "note": "(stereo unspecified)", "activity increase over dofetilide control, less the hit threshold": "1% (active)"},
      {"smiles": "O=C(NC1CCN(c2ncccn2)CC1)c1c(F)cccc1F", "activity increase over dofetilide control, less the hit threshold": "-2%"},
      {"smiles": "CCN(Cc1ccccc1)C(=S)NC(=O)c1ccccc1Br", "activity increase over dofetilide control, less the hit threshold": "47% (active)"},
      {"smiles": "NC(=O)c1nn2c(C(F)(F)F)cc(-c3ccccc3)nc2c1Br", "activity increase over dofetilide control, less the hit threshold": "-8%"},
      {"smiles": "CCCCc1c(O)nc(SCC(=O)N2CCOCC2)[nH]c1=O", "activity increase over dofetilide control, less the hit threshold": "-10%"},
      {"smiles": "O=C(CN1C(=O)NC(Cc2ccccc2)C1=O)Nc1ccccc1OC(F)F", "note": "(stereo unspecified)", "activity increase over dofetilide control, less the hit threshold": "-10%"},
      {"smiles": "O=C(CCc1ccc(S(=O)(=O)N2CCCCC2)cc1)c1nnc(-c2ccccc2)o1", "activity increase over dofetilide control, less the hit threshold": "-14%"},
      {"smiles": "CC(=O)N1CCc2cc(S(=O)(=O)N3c4ccccc4CC3C)ccc21", "note": "(stereo unspecified)", "activity increase over dofetilide control, less the hit threshold": "-14%"},
      {"smiles": "CC(=O)C1C(=O)c2c(cccc2[N+](=O)[O-])C1=Nc1ccccc1C", "note": "(stereo unspecified)", "activity increase over dofetilide control, less the hit threshold": "-20%"},
      {"smiles": "Cc1ccnc(SCCn2c(N3CC(C)OC(C)C3)nc3c2c(=O)n(C)c(=O)n3C)n1", "note": "(stereo unspecified)", "activity increase over dofetilide control, less the hit threshold": "-26%"},
      {"smiles": "CCOc1c(OC)ccc2c3c(c(=O)oc12)CCCC3", "activity increase over dofetilide control, less the hit threshold": "-20%"},
      {"smiles": "CCC(C)NC(=O)Cn1nc(C(F)(F)F)c2c1CCCC2", "note": "(stereo unspecified)", "activity increase over dofetilide control, less the hit threshold": "-7%"},
      {"smiles": "COc1ccccc1NC(=O)C(=O)NNC(=O)COc1ccc2ccccc2c1", "activity increase over dofetilide control, less the hit threshold": "94% (active)"},
      {"smiles": "COc1ccc(CS(=O)(=O)CC2(O)CCN(C(=O)c3cccc(C(F)(F)F)c3)CC2)cc1", "activity increase over dofetilide control, less the hit threshold": "-27%"},
      {"smiles": "O=C(NC(=S)N1CCN(c2ccccc2)CC1)c1c(F)cccc1F", "activity increase over dofetilide control, less the hit threshold": "-9%"},
      {"smiles": "O=C1C=C(NCCN2CCOCC2)C(=O)c2cnccc21", "activity increase over dofetilide control, less the hit threshold": "-3%"},
      {"smiles": "CCC(c1nnc(SCC(=O)NCCc2ccc(Cl)cc2Cl)o1)N(C)C", "note": "(stereo unspecified)", "activity increase over dofetilide control, less the hit threshold": "-16%"},
      {"smiles": "Cc1ccc2cc(CCNC(=O)C(=O)c3c(C)[nH]c4ccccc34)c(=O)[nH]c2c1", "activity increase over dofetilide control, less the hit threshold": "-20%"},
      {"smiles": "O=C(NC(=S)Nc1ccccc1)c1csnn1", "activity increase over dofetilide control, less the hit threshold": "88% (active)"},
      {"smiles": "CSc1ccccc1-n1nnnc1SCC(=O)Nc1cc(C)ccc1C", "activity increase over dofetilide control, less the hit threshold": "-30%"},
      {"smiles": "FC(F)c1nnc2c(Cl)cc(C(F)(F)F)cn12", "activity increase over dofetilide control, less the hit threshold": "-11%"},
      {"smiles": "O=c1[nH]c(=S)[nH]c2c1C(c1ccc(Br)cc1)c1c([nH]c(=S)[nH]c1=O)O2", "activity increase over dofetilide control, less the hit threshold": "-17%"},
      {"smiles": "O=C(Nc1nnc(SCC(=O)N2CCCCC2)s1)C1CCCCC1", "activity increase over dofetilide control, less the hit threshold": "-18%"},
      {"smiles": "CC(=O)c1cccc(NC(=O)NCc2cccs2)c1", "activity increase over dofetilide control, less the hit threshold": "-23%"},
      {"smiles": "COc1cccc(N=Nc2ccc(O)c3ncccc23)c1", "activity increase over dofetilide control, less the hit threshold": "25% (active)"},
      {"smiles": "Nc1ccc2c(c1)C(=O)C(=O)c1ccccc1-2", "activity increase over dofetilide control, less the hit threshold": "10% (active)"},
      {"smiles": "CC(=O)c1c(C)c2c(n1CCN(C)C)CCCC2", "activity increase over dofetilide control, less the hit threshold": "2% (active)"},
      {"smiles": "CCN(C(=O)c1cc2c(=O)[nH]c3ccc(C)cc3c2s1)c1ccccc1F", "activity increase over dofetilide control, less the hit threshold": "-15%"},
      {"smiles": "CC(=O)c1n[nH]nc1NC(=O)c1ccccc1", "activity increase over dofetilide control, less the hit threshold": "-1%"},
      {"smiles": "COc1ccc(NC(=O)C(=O)NNC(=O)c2cccs2)c(OC)c1", "activity increase over dofetilide control, less the hit threshold": "28% (active)"},
      {"smiles": "COC(=O)c1sccc1NC(=O)CSc1ccccc1NS(=O)(=O)c1cc(Cl)ccc1Cl", "activity increase over dofetilide control, less the hit threshold": "-3%"},
      {"smiles": "Cn1c(=S)[nH]c2sc3c(c2c1=O)CCC(C(C)(C)C)C3", "note": "(stereo unspecified)", "activity increase over dofetilide control, less the hit threshold": "59% (active)"},
      {"smiles": "S=c1nc(C2CC2)[nH]c2ccccc12", "activity increase over dofetilide control, less the hit threshold": "34% (active)"},
      {"smiles": "Cc1nc(NCCc2ccc(S(N)(=O)=O)cc2)c2c(C)c(C)sc2n1", "activity increase over dofetilide control, less the hit threshold": "2% (active)"},
      {"smiles": "O=C(NC1CCCC1)C(c1ccncc1)N(Cc1ccccc1F)C(=O)c1csnn1", "note": "(stereo unspecified)", "activity increase over dofetilide control, less the hit threshold": "-1%"},
      {"smiles": "O=c1oc2cc(OCCO)ccc2c2c1CCCC2", "activity increase over dofetilide control, less the hit threshold": "-8%"},
      {"smiles": "Cc1cc([N+](=O)[O-])nn1CC(=O)Nc1ccc(Cl)cn1", "activity increase over dofetilide control, less the hit threshold": "-12%"},
      {"smiles": "COc1ccc(N2CCN(CC(O)COc3ccc(F)cc3)CC2)cc1", "note": "(stereo unspecified)", "activity increase over dofetilide control, less the hit threshold": "-8%"},
      {"smiles": "C/C(CCC12CC3CC(CC(C3)C1)C2)=N\\NC(N)=S", "activity increase over dofetilide control, less the hit threshold": "0%"},
      {"smiles": "CC(Sc1n[nH]c(=O)[nH]c1=O)C(=O)OCc1ccccc1", "note": "(stereo unspecified)", "activity increase over dofetilide control, less the hit threshold": "-11%"},
      {"smiles": "COc1ccc2nc(-n3c(O)c(C4=c5ccccc5=NC4=O)[nH]c3=S)sc2c1", "activity increase over dofetilide control, less the hit threshold": "-14%"},
      {"smiles": "COc1cccc(N2CCN(CC(=O)NC(=O)NCc3ccco3)CC2)c1", "activity increase over dofetilide control, less the hit threshold": "-9%"},
      {"smiles": "Nc1cccc(Oc2cnccn2)c1", "activity increase over dofetilide control, less the hit threshold": "-5%"},
      {"smiles": "COc1ccc2nc(N=Nc3c(O)ccc4ccccc34)sc2c1", "activity increase over dofetilide control, less the hit threshold": "31% (active)"},
      {"smiles": "Nc1ncnc(NC2CCS(=O)(=O)C2)c1[N+](=O)[O-]", "note": "(stereo unspecified)", "activity increase over dofetilide control, less the hit threshold": "-12%"},
      {"smiles": "COC(=O)CSc1nnc(COc2ccc3ccccc3c2)o1", "activity increase over dofetilide control, less the hit threshold": "-10%"},
      {"smiles": "Cc1cccc(NC(=O)CCNC(=O)c2ccco2)c1C", "activity increase over dofetilide control, less the hit threshold": "-13%"},
      {"smiles": "Cc1cccc(N/C(N)=N/c2nc(C)cc(=O)[nH]2)c1", "activity increase over dofetilide control, less the hit threshold": "-9%"},
      {"smiles": "O=C(NC(=S)N1CCN(c2ccc(Cl)cc2[N+](=O)[O-])CC1)c1cccs1", "activity increase over dofetilide control, less the hit threshold": "12% (active)"},
      {"smiles": "CCc1nnc(NC(=O)C2CCCCN2S(=O)(=O)c2ccccc2)s1", "note": "(stereo unspecified)", "activity increase over dofetilide control, less the hit threshold": "-16%"},
      {"smiles": "COc1cc(/C=C2/C(=O)NN(c3ccc(Cl)c(Cl)c3)C2=O)cc([N+](=O)[O-])c1O", "activity increase over dofetilide control, less the hit threshold": "-1%"},
      {"smiles": "CCN1CCCC(CO)(Cc2ccccc2)C1", "note": "(stereo unspecified)", "activity increase over dofetilide control, less the hit threshold": "-8%"},
      {"smiles": "CCOC(=O)c1c(O)c2ccccc2n(C)c1=O", "activity increase over dofetilide control, less the hit threshold": "5% (active)"},
      {"smiles": "Cc1cc(=O)[nH]c(N/N=C2/CCCC/C2=C\\c2ccccc2)n1", "activity increase over dofetilide control, less the hit threshold": "-9%"},
      {"smiles": "CC(=O)Nc1ccc(S(=O)(=O)NC2(C(F)(F)F)C(=O)Nc3c2c(=O)[nH]c(=O)n3C)cc1", "note": "(stereo unspecified)", "activity increase over dofetilide control, less the hit threshold": "-10%"},
      {"smiles": "S=c1nc(-c2ccccc2)[nH]c2ccc(Br)cc12", "activity increase over dofetilide control, less the hit threshold": "95% (active)"},
      {"smiles": "C=CCn1c2ccccc2c(=O)c2cc(C#Cc3ccsc3)ccc21", "activity increase over dofetilide control, less the hit threshold": "17% (active)"},
      {"smiles": "Cc1ccccc1C(=O)NNC(=O)c1cccc([N+](=O)[O-])c1", "activity increase over dofetilide control, less the hit threshold": "-31%"},
      {"smiles": "O=C(Nc1ccc(Cl)cc1)Nn1cnnc1", "activity increase over dofetilide control, less the hit threshold": "-14%"},
      {"smiles": "O=C(CNC1CCCCCC1)Nc1ccccc1N1CCOCC1", "activity increase over dofetilide control, less the hit threshold": "-12%"},
      {"smiles": "CCCCNC(=S)NNC(=O)c1ccc2c(c1)OCO2", "activity increase over dofetilide control, less the hit threshold": "-13%"},
      {"smiles": "COc1ccccc1N=Nc1ccc(O)c2ncccc12", "activity increase over dofetilide control, less the hit threshold": "2% (active)"},
      {"smiles": "CCc1nnc(NC(=O)c2cccc(S(=O)(=O)N3CCN(c4ccccc4)CC3)c2)s1", "activity increase over dofetilide control, less the hit threshold": "-17%"},
      {"smiles": "Cc1ccc(C(=O)c2ccccc2C(=O)O)c(O)c1", "activity increase over dofetilide control, less the hit threshold": "-6%"}
    ]}
  ]
}
